Source: PubChem BioAssay (NCI)
Compounds without any hit were thinned out: in the full panel of roughly 83,000, 20% have a hit.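 Growth was measured after 48 h exposure to one concentration of compound in 96-well plates. Values under 10 count as active.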 Values without a mark were called inactive. The source made the active and inactive calls.

What was measured:
Experiment in all cases: NCI-60 one-dose screen, 48 h (100 = growth as untreated, 0 = no growth, -100 = all killed)
DU-145 prostate = settings: 10 µM unless noted
K-562 leukemia = settings: 10 µM unless noted
MALME-3M melanoma = settings: 10 µM unless noted
RXF 393 renal = settings: 10 µM unless noted
SF-295 CNS = settings: 10 µM unless noted
UACC-257 melanoma = settings: 10 µM unless noted
HCT-15 colon = settings: 10 µM
HT29 colon = settings: 10 µM unless noted
SNB-19 CNS = settings: 10 µM unless noted
PC-3 prostate = settings: 10 µM unless noted
SK-MEL-5 melanoma = settings: 10 µM unless noted
LOX IMVI melanoma = settings: 10 µM unless noted
CAKI-1 renal = settings: 10 µM unless noted
A498 renal = settings: 10 µM unless noted
HL-60(TB) leukemia = settings: 10 µM unless noted
MOLT-4 leukemia = settings: 10 µM
T-47D breast = settings: 10 µM unless noted
BT-549 breast = settings: 10 µM
HCC-2998 colon = settings: 10 µM unless noted
SNB-75 CNS = settings: 10 µM unless noted

SMILES	growth (DU-145 prostate)	growth (K-562 leukemia) [%]	growth (MALME-3M melanoma)	growth (RXF 393 renal)	growth (SF-295 CNS)	growth (UACC-257 melanoma)	growth (HCT-15 colon)	growth (HT29 colon)	growth (SNB-19 CNS)	growth (PC-3 prostate)	growth (SK-MEL-5 melanoma)	growth (LOX IMVI melanoma)	growth (CAKI-1 renal)	growth (A498 renal)	growth (HL-60(TB) leukemia) [%]	growth (MOLT-4 leukemia) [%]	growth (T-47D breast)	growth (BT-549 breast)	growth (HCC-2998 colon)	growth (SNB-75 CNS)
CC(C)(C)N(Cc1ccccc1)N=O	107%	101	107%	93.1%	100%	92.1%	103%	104%	97%	98.7%	99.1%	93.7%	92.9%	95.4%	106	104	97.3%	102%	110%	–
CC1(C)N=C(N)N=C(N)N1c1ccc(CCCCc2ccc(Cl)cc2S(=O)(=O)F)c(Cl)c1	22.5%	14.5	39.3%	29.6%	22.9%	10.1%	22.4%	11.4%	36.6%	21.3%	19.5%	13.3%	20.6%	54.7%	–	28.7	28.6%	37%	32%	51.9%
CCCCn1cc(C(=O)/C(C#N)=C/c2cc3ccccc3nc2Cl)c2cc(OC)ccc21	104%	47.5	88.6%	–	95.9%	98.5%	94.3%	89.9%	90.3%	87.7%	–	74%	75%	94.8%	88.7	67.8	80.4%	91.7%	96.8%	75.4%
CC(C)(NC(=O)c1nn(CCCCCF)c2ccccc12)c1ccccc1	102%	89.8	108%	112%	101%	77%	96.3%	81.9%	106%	65%	90.3%	96.3%	–	94.8%	88.3	71.9	75.4%	73.5%	105%	88.5%
O=C(O)c1nn(Cc2ccc(Cl)cc2)c2ccccc12	120%	104	113%	123%	–	93.1%	102%	118%	96.7%	98.7%	97.2%	101%	106%	96.5%	103	111	104%	122%	120%	95.9%
C[CH2][Sn]([CH2]C)([CH2]C)[NH]S(=O)(=O)c1ccc(C)cc1	113%	116	110%	123%	104%	105%	96.5%	116%	114%	111%	110%	92.3%	88.6%	68%	104	101	100%	–	99.9%	94.6%
O=C1NC(=O)C(Cc2ccccc2)(Cc2ccccc2)C(=O)N1	115%	86.7	–	113%	105%	108%	108%	104%	102%	105%	109%	90.4%	114%	104%	89.4	100	–	118%	104%	89.3%
CC1(C)N=C(N)N=C(N)N1c1ccc(OCCCCOc2ccc(S(=O)(=O)F)cc2)c(Cl)c1	24.6%	16.8	45.9%	27.9%	16.3%	–	32.8%	8.74% (active)	24.4%	5.85% (active)	9.68% (active)	14.7%	44.5%	29.3%	19.3	26.7	25.9%	28.8%	32.4%	38.3%
CCCCCCCC(=O)OCC/C=C/C1OC1C1OC(=O)/C=C\C=C\c2nc(oc2C)/C=C(/C)CCC2OC2C1OC(=O)NC(C)=O (configuration not stated)	-74.5% (active)	–	-12.4% (active)	-58.3% (active)	-37.6% (active)	5.16% (active)	-5.6% (active)	4.62% (active)	-56.8% (active)	-3.27% (active)	-93.8% (active)	-21.6% (active)	-6.91% (active)	-82.5% (active)	–	–	-42.6% (active)	-2.38% (active)	-92.8% (active)	-35.8% (active)
S=P(N1CCCCCC1)(N1CC1)N1CC1	112%	97	90.3%	124%	117%	106%	118%	101%	101%	93.7%	107%	103%	96.3%	107%	84.3	33.4	94.5%	102%	93.8%	98.7%
O=CN1N=C(c2ccccc2)CC1c1sc(N(CCCl)CCCl)nc1Cl (configuration not stated)	111%	78.1	111%	108%	94.8%	97.4%	92.8%	92.2%	90.9%	82.5%	98.5%	98.6%	79.6%	123%	94	85.6	83%	95.3%	103%	72%
c1cnc2c(c1)ccc1ncccc12	107%	99.8	118%	–	115%	96.6%	110%	109%	95.7%	–	104%	106%	91.7%	207%	93.6	100	111%	106%	119%	97.8%
CCC(CO)NC1CCCCC1 (configuration not stated)	91.1%	16.6	86.1%	45%	113%	89.9%	76.4%	5.74% (active)	88.3%	92.2%	93.4%	27.9%	61.5%	71.6%	60.9	88	–	108%	86.4%	81.6%
O=CN1N=C(c2ccc3c(c2)OCO3)CC1c1sc(N(CCCl)CCCl)nc1Cl (configuration not stated)	107%	85.4	106%	109%	104%	84.4%	99.5%	97.9%	91%	88.2%	101%	100%	82.1%	97.7%	88.6	79.3	84.1%	94.7%	106%	–
COc1cc2c(cc1OC)CN(C)C(C)C2 (configuration not stated)	109%	101	95.9%	118%	99%	104%	102%	93.2%	99%	97.4%	101%	95.1%	101%	84%	87.9	113	97.3%	115%	97.5%	87.3%
O=S(=O)(F)c1ncnc2nc[nH]c12	–	92.3	100%	101%	104%	105%	98.3%	101%	93.4%	93.7%	96.2%	85.8%	81.4%	97.2%	97.2	89.2	91.3%	100%	101%	87.3%
[N-]=[N+]=NC(C(=O)O)c1ccccc1 (configuration not stated)	116%	94.3	106%	140%	102%	98.3%	101%	99.1%	100%	112%	116%	100%	91.8%	101%	89.4	87.4	103%	114%	96.9%	96.6%
